esBAF inh: Bmi1 luciferase reporter increase in mESCs, primary screen, esBAF inhibitor project, mouse ES cells, Bmi1 luciferase knock-in, single point; 24 h; 100% = twice the neutral-well signal; 2% of 350,000 active; reporter increase, % at 12.5 µM; in the data active = activation above about 40%; inconclusive = no clear call, values can overlap the other calls;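 also: 0% = median of the plate's neutral control wells and 100% = double that signal; a rise in the Bmi1 reporter signal indicates esBAF inhibition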
MITF TRPM1 HTS: activators of MITF-driven TRPM1 promoter reporter, primary screen, cell-based, SK-MEL-5, luciferase, single point; SK-MEL-5 TRPM1-promoter luciferase, 24 h; % of positive control, neutral wells = 0; 0.75% of 300,000 active; AID 588334, 2011; activation, % at 12.5 µM;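 active = mean activation of at least 80% with every replicate also reaching 80%; inconclusive = mean reaches 80% but some replicate falls short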;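 also: 0% = neutral control wells and 100% = parthenolide positive control wells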
Wnt act: Wnt/beta-catenin pathway activators, primary screen, cell-based, plate reader, single point; Wnt/beta-catenin reporter cell assay, activator; activation, % at 9.35 µM; 1.2% of 300,000 active; in the data active = activation above about 30%, passing the limit was not always enough; inconclusive = no clear call, values can overlap the other calls;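 also: 0% = neutral control wells and 100% = positive control wells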
C2C12 statin: suppressors of statin myotoxicity in C2C12 myotubes, primary screen, cell-based, single point, plate reader. C2C12 myotubes + simvastatin, ATP luminescence, 48 h; scaled: DMSO 0, geranylgeraniol control 100. rescue of ATP level, % at 7.49 µM. 0.78% of 330,000 active;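 active = mean ATP rescue above about 67%, or every replicate alone reaching that limit, limit read from the data, passing the limit was not always enough; inconclusive = no clear call, values can overlap the other calls; inactive = mean under the limit and some replicate under it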;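 also: myotubes were challenged with 10 µM simvastatin during compound exposure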
Starred values were filed as active, the others as inactive; ? = inconclusive; nt = no result shown. Rows were chosen to be rich in hits. Some 3% of all compounds tested hit in one or more screens of this group.

SMILES	esBAF inh	MITF TRPM1 HTS	Wnt act	C2C12 statin
COC(=O)c1c(-c2ccc(S(C)(=O)=O)cc2)sc2ccc(OC)cc12	59*	107*	47*	-14
C[C@@H]1CN([C@@H](C)CO)C(=O)Cc2cc(NC(=O)Nc3cccc4ccccc34)ccc2O[C@@H]1CN(C)S(=O)(=O)c1ccc(Cl)cc1	3	nt	nt	95*
COc1ccc(CC(N)c2csc(NC(=O)c3cc(C(C)(C)C)oc3C)n2)cc1 (stereo unspecified)	53*	nt	-3	4
Clc1ccc(/C=N/NC(=Nc2ccccc2)c2ccccn2)c(Cl)c1	-13	14	nt	11
CC(=O)Nc1ccc(NC(=O)c2cccc3ccccc23)cc1	-4	13	0	1
Cc1noc(C)c1NC(=O)Nc1cccc2c1O[C@@H](CN(C)Cc1ccc(C(=O)O)cc1)[C@H](C)CN([C@H](C)CO)C2=O	-5	nt	nt	3
CC(=O)C[C@H](O)CC(=O)[C@H]1OC(=O)CCCCCc2ccccc21	-1	-3	-1	-1
CCOC(=O)c1ccc(NC(=O)CCSCCc2ccccn2)cc1	4	86*	nt	-4
c1coc(C2Nc3ccccc3-c3nc4ccccc4n32)c1 (stereo unspecified)	46*	63	20	9
Cc1ccc(OCc2cc(C(=O)N3CC4C[C@@H]5CC3C[C@H](C4)C5)no2)cc1C	52*	110*	20	9
Nc1nnnn1NCc1cccc(OCc2ccccc2)c1	0	14	8	104*
COc1ccc2c(c1)Cc1sc(NC(=O)c3ccco3)nc1-2	46*	65	nt	17
COc1cc(Cl)ccc1OCc1cc(C(=O)N(C)C2CCOC2)no1 (stereo unspecified)	55*	66	1	5
CN(C)Cc1c(O)ccc2c(=O)c(-c3ccc(Cl)cc3)coc12	64*	22	-2	-9
O=C1/C(=C\c2cccnc2)CCc2ccccc21	5	16	-3	7
COc1cc(Cl)c(C)cc1NC(=O)COc1ccc(C)nc1[N+](=O)[O-]	81*	99*	18	-17
c1ccc(-c2nc3ccccn3c2-c2ccccc2)cc1	nt	-4	43*	nt
COc1ccc(-c2coc3cc(OC4OC(CO)C(O)C(O)C4O)cc(O)c3c2=O)cc1 (stereo unspecified)	20	?	56*	7
CCCCCCOc1ccc(/C(N)=N/O)cc1	75*	42	nt	-20
COC(=O)C1=C(C)N=C2SC(C)C(=O)N2C1c1ccc(C(=O)OC)cc1 (stereo unspecified)	0	4	nt	-1
CC(C)NC(=O)Cn1c(=O)n(CC(=O)N2CCCCC2)c(=O)c2sccc21	-4	-1	-2	101*
O=C(Nc1cc(F)ccc1F)N1C[C@@H]2[C@H](c3ccccc31)[C@@H](CO)N2Cc1ccncc1	1	nt	nt	13
O=C(/C=C/Nc1ccc(F)cc1)c1ccco1	25	23	nt	13
C[C@@H]1CCCCO[C@@H](CN(C)C(=O)Cc2ccccc2)[C@@H](C)CN([C@@H](C)CO)C(=O)c2cc(NC(=O)C3CCCCC3)ccc2O1	-4	nt	nt	nt
O=C(COCc1cc(-c2cccs2)on1)NC1CCCCC1	-7	-7	0	-16
SMILES	esBAF inh	MITF TRPM1 HTS	Wnt act	C2C12 statin
Cc1ccc(OCC(=O)O/N=C(\N)c2ccccn2)cc1	46*	80	-3	-1
CCC(C(=O)c1ccc(O)cc1)c1ccccc1 (stereo unspecified)	2	2	-7	14
Cc1[nH]c2ccccc2c1/C=N/Nc1nc(N2CCCCC2)nc(N2CCCCC2)n1	nt	11	-10	nt
Cc1ccccc1S(=O)(=O)N[C@@H]1CC[C@H](CCn2cc(Cc3ccccc3)nn2)O[C@H]1CO	10	nt	nt	1
O=C(COc1ccc(Br)cc1Cl)c1ccc[nH]1	74*	102*	19	-4
CN1C(=O)c2cc(NC(=O)c3ccccc3)ccc2OC[C@@H]2O[C@@H](CC(=O)O)CC[C@H]21	-1	nt	nt	-1
O=C(C[C@@H]1C=C[C@@H](NS(=O)(=O)c2cccc(F)c2)[C@H](CO)O1)NCc1ccc2c(c1)OCO2	-4	nt	nt	1
O=S(=O)(NCCSc1nnnn1-c1ccccc1)c1cccs1	53*	14	8	nt
Cc1nn(-c2ccccc2)c2sc(C(=O)O)cc12	7	nt	nt	3
COc1ccccc1C1CCN(C(=O)c2cnn(-c3ccccc3)c2C)CC1	4	-2	41*	0
C[C@H](CO)N1C[C@H](C)[C@@H](CN(C)C(=O)Nc2ccc(C(F)(F)F)cc2)Oc2ncc(-c3cccnc3)cc2C1=O	-1	nt	nt	-21
Cc1cccc(C)c1NC(=O)C1C(c2ccc3c(c2)OCO3)=Nc2ccccc2N1C(=O)c1ccccc1 (stereo unspecified)	nt	nt	-3	nt

Screening results from PubChem.
